Several values for one entry are separate records, joined by “and”; a condition that tells them apart may be missing. Equal entries are not always repeated. Inconclusive results are not listed. For some assays here: Results with a measured potency or affinity are listed apart. Activity calls are given as the source filed them. Unless noted, no rule for the calls is given here.

The nature of assay [1]: polyglutamine-triggered caspase-3 activation inhibitors, cell-based (AID 1583). Conditions: polyglutamine-induced caspase-3 activation, cell assay; stronger effect = higher value;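 tested at 10 µM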.
The nature of assay [2]: suppressors of polyQ aggregation in yeast, 75Q-TubU reporter (AID 1593). Conditions: Yeast 75Q polyglutamine aggregation reporter.
Assay [3] in a line: rescue of polyQ-huntingtin neuronal dysfunction in worms, whole organism, C. elegans mechanosensory neurons, N-terminal huntingtin (AID 1599). Conditions: touch response, stronger effect = higher value.
The nature of assay [4]: inhibitors of mitochondrial cytochrome c release, biochemical, purified mitochondria (AID 1603).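 Also: mouse liver mitochondria challenged with calcium chloride; signal normalized to the plate average as 100%.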 Conditions: stronger effect = lower value.
Assay [5] is described as follows: inhibitors of polyQ protein aggregation (AID 1604). The conditions noted are these: polyglutamine-induced protein aggregation inhibition assay; stronger effect = higher value; tested at 2.5 µM.
The nature of assay [6]: enhancers of glutamate uptake in motor neurons, MN-1 cell line (AID 1612).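 Also: tested at 1 µM final; 0% = mean of DMSO vehicle wells on each plate; positive means more glutamate uptake than control and negative means less.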 Conditions: MN-1 motor neuron cells, stronger effect = higher value.
Assay [7] in a line: reducers of polyQ inclusions in PC12 cells, cell-based, NGF-treated PC12, GFPQ80 (AID 1614).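 Also: lower means fewer inclusions and 0 means no inclusions at all.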 Conditions: PC12 NGF-treated GFP-polyQ80 inclusion reduction.
Assay [8] is described as follows: suppressors of polyglutamine aggregation in yeast, 75Q-TubH (AID 1616). The conditions noted are these: S. cerevisiae 75Q-TubH polyglutamine aggregation suppression; stronger effect = higher value.
The nature of assay [9]: circadian clock period modulators, cell-based, LOPAC library, luminescence reporter (AID 2774).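 Also: values are relative to mean of DMSO wells on each plate.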 The conditions noted are these: circadian reporter cells, at 7 µM, actives lie on both sides.
Assay [10] can be described thus: hESC survival regulators, cell-based (AID 493140).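 Also: cells exposed to compounds for four days before counting.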 Conditions: human embryonic stem cell survival screen; stronger effect = higher value.
Assay [11] addresses ATP-dependent translocase ABCB1 (Homo sapiens) (UniProt P08183). Kind of assay: MDR1 (ABCB1) efflux transporter inhibition, cell-based (AID 377; in the data active = fluorescence slope change above about 50%). Conditions: MDR1-expressing cells, fluorescent substrate accumulation slope; stronger effect = higher value; concentration not given here.

Sequence of ATP-dependent translocase ABCB1 (Homo sapiens) (P08183 whole entry, looked up): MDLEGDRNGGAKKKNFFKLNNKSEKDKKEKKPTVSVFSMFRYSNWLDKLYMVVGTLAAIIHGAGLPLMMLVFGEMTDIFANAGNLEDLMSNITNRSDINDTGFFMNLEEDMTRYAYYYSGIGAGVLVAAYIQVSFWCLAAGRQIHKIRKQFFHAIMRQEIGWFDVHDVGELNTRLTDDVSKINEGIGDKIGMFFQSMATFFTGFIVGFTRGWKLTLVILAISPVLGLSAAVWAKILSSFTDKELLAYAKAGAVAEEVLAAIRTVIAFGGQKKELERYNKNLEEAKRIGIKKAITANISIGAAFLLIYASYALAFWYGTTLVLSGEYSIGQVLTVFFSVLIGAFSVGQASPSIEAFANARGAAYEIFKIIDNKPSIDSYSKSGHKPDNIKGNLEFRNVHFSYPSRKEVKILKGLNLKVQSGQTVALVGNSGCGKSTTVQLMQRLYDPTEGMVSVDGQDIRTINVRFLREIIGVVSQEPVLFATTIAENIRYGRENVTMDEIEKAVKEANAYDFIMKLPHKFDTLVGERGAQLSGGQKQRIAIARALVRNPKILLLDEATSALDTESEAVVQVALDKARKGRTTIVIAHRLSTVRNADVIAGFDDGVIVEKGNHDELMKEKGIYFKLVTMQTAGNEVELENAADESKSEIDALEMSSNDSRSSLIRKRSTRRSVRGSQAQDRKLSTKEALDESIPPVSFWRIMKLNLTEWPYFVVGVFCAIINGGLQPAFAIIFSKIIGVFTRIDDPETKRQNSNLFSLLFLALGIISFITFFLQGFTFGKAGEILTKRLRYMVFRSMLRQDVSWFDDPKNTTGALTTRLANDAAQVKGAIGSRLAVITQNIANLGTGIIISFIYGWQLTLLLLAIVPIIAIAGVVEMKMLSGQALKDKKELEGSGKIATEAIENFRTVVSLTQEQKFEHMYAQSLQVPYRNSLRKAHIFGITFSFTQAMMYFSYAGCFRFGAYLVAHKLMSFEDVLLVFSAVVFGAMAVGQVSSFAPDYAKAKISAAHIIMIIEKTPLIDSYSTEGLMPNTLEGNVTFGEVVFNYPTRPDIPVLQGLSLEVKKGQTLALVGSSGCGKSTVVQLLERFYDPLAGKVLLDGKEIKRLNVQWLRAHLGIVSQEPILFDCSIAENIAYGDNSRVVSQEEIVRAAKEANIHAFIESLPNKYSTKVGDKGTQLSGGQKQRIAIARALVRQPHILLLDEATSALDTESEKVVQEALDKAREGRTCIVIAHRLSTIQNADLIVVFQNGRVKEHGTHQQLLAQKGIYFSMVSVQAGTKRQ

Take `CC(=O)NCCCCCC(=O)O`: the inhibition in assay [1] was 22.1%. Also, the score in [2] was found to be 1.42. Also, in [3], the rescue above control is -0.56. Further, the cytochrome c release ratio in assay [4] was found to be 1.37. Moreover, the inhibition of aggregation in assay [5] was 74.4%. In addition, the glutamate uptake change in assay [6] was -9.11%. The inclusion score in assay [7] stood at 2. The compound also showed an aggregation suppression score in [8] of 1.24.
For the compound `O=C(O)CCCCCCCC(=O)O`, in [1], the inhibition is -26.7%. The score in assay [2] was found to be 1.02. Besides, the rescue above control in [3] worked out at 10.4. The cytochrome c release ratio in assay [4] was found to be 1.16. In addition, the inhibition of aggregation in assay [5] came to 79.6%. In [6], the glutamate uptake change worked out at 4.35%. In assay [7], the inclusion score was 2. Also, the aggregation suppression score in assay [8] stood at 0.919. In assay [9], the period change is 0.115 h (inactive).
Regarding `NC(=O)c1ccc([N+](=O)[O-])cc1Cl`, in [1], the inhibition is 5.22%. Moreover, the score in assay [2] was found to be 1.24. The compound further registered a rescue above control in [3] of 31.2. Also, the cytochrome c release ratio in [4] came to 1.06. Further, the inhibition of aggregation in assay [5] stood at 82.5%. The glutamate uptake change in [6] came to 19.4%. This compound gave an inclusion score in [7] of 2. In assay [8], this compound showed an aggregation suppression score of 1.31.
On to `C=CCc1ccc(O)c(OC)c1`, for which the inhibition in assay [1] is -5.5%. The compound further returned a score in assay [2] of 1.31. This compound also showed a rescue above control in [3] of 11.4. Moreover, in [4], the cytochrome c release ratio is 1.29. Besides, the inhibition of aggregation in [5] turned out to be 81.4%. In addition, the glutamate uptake change in [6] is -8.45%. The inclusion score in assay [7] was 2. In [8], this compound displayed an aggregation suppression score of 1.76.
For `CNC[C@H](O)c1cccc(O)c1`, the inhibition in assay [1] was -27.4%. The score in assay [2] was found to be 1.21. In [3], this compound yielded a rescue above control of -6.19. The cytochrome c release ratio in assay [4] was 0.84. Also, in assay [5], the inhibition of aggregation came to 47.4%. Further, the glutamate uptake change in assay [6] stood at 3.44%. The compound also returned an inclusion score in [7] of 2. In addition, in [8], the aggregation suppression score stood at 1.2. For the same compound, the period change in assay [9] was -0.48 h (inactive).
Turning to `NCCCC(=O)O`, the inhibition in [1] was 15.3%. The compound further registered a score in [2] of 1.12. The compound further yielded a rescue above control in [3] of -4.87. Further, in [4], the cytochrome c release ratio was found to be 0.87. Further, the inhibition of aggregation in assay [5] is 18.5%. Further, the glutamate uptake change in assay [6] was -3.42%. This compound showed an inclusion score in assay [7] of 2. In assay [8], this compound displayed an aggregation suppression score of 0.665. Besides, the period change in assay [9] is 0.105 h (inactive).
As for `CN(C)/N=N/c1nc[nH]c1C(N)=O`, the inhibition in [1] turned out to be 17.5%. In assay [2], this compound came in with a score of 1.36. The same compound had a rescue above control in assay [3] of -5.12. In assay [4], the cytochrome c release ratio stood at 0.99. Further, in [5], the inhibition of aggregation came out at 9.26%. In assay [6], the glutamate uptake change is -11.4%. The inclusion score in [7] was found to be 2. The aggregation suppression score in [8] was determined as 1.16.
For the compound `Nc1ccc(C(=O)O)c(O)c1`, the inhibition in assay [1] is -17.6%. Also, in assay [2], the score is 1.08. The same compound registered a rescue above control in assay [3] of 7.16. Moreover, the cytochrome c release ratio in [4] turned out to be 1.48. The inhibition of aggregation in assay [5] was found to be 88.8%. In assay [6], the glutamate uptake change was 2.47%. For the same compound, the inclusion score in assay [7] came to 2. In assay [8], this compound had an aggregation suppression score of 1.24.
Regarding `CC(=O)Oc1ccccc1C(=O)O`, the inhibition in assay [1] was -10.2%. The compound also displayed a score in assay [2] of 1.29. The rescue above control in assay [3] is 9.45. The cytochrome c release ratio in assay [4] is 1.35. The inhibition of aggregation in [5] is 61.5%. The glutamate uptake change in assay [6] was found to be 9.8%. For the same compound, the inclusion score in assay [7] was found to be 2. Moreover, the aggregation suppression score in [8] came out at 1.28. In assay [9], the period change is -0.135 h (inactive).
As to `CCCCCC(C)N` (centres undefined), the inhibition in [1] was -8.68%. This compound returned a score in [2] of 1.2. This compound gave a rescue above control in assay [3] of 1.21. Moreover, the cytochrome c release ratio in assay [4] was 1.02. Besides, the inhibition of aggregation in [5] is -9.09%. Moreover, in assay [6], the glutamate uptake change stood at 3.71%. Further, the inclusion score in [7] turned out to be 2. This compound also showed an aggregation suppression score in assay [8] of 0.962.
As to `O=c1c(O)c(-c2ccc(O)c(O)c2)oc2cc(O)cc(O)c12`, the inhibition in [1] worked out at 24.5%. The same compound displayed a score in assay [2] of 1.53. Also, the rescue above control in assay [3] came out at 8.75. In addition, in assay [4], the cytochrome c release ratio worked out at 1.04. For the same compound, in [5], the inhibition of aggregation came out at 87.3%. In addition, the glutamate uptake change in assay [6] was determined as 12.9%. The inclusion score in assay [7] turned out to be 1. This compound gave an aggregation suppression score in [8] of 1.03. Further, the period change in assay [9] was -0.025 h (inactive). For the same compound, the survival in assay [10] was 4.17 (inactive) and 87 (inactive).
On to `Cn1c(=O)c2c(ncn2C)n(C)c1=O`, for which the inhibition in [1] amounted to 5.72%. Moreover, the score in assay [2] turned out to be 1.32. The rescue above control in [3] was found to be 4.29. Moreover, in assay [4], the cytochrome c release ratio was 1.5. The inhibition of aggregation in assay [5] was 74.9%. In assay [6], the glutamate uptake change is -3.95%. Besides, the inclusion score in [7] came to 2. Further, the aggregation suppression score in [8] is 1.18. Further, in [9], the period change is 0.03 h (inactive).
For `CC[N+](CC)(CC)CCOc1cccc(OCC[N+](CC)(CC)CC)c1OCC[N+](CC)(CC)CC`, the inhibition in assay [1] was 2.37%. The compound further displayed a score in assay [2] of 1.11. Moreover, the rescue above control in assay [3] stood at 4.9. In addition, the cytochrome c release ratio in assay [4] came to 1.78. The inhibition of aggregation in [5] is 83.6%. Further, in assay [6], the glutamate uptake change came to 40.5%. This compound registered an inclusion score in [7] of 2. In [8], this compound gave an aggregation suppression score of 1.15. Further, in assay [9], the period change was 0 h (inactive). Moreover, the survival in assay [10] is 28.5 (inactive).
Take `CCN(CC)CCNC(=O)c1cc(S(C)(=O)=O)ccc1OC`: in assay [11], the fluorescence slope change was 144% (active). Further, the inhibition in assay [1] came to 6.97%. This compound also yielded a score in [2] of 1.47. The rescue above control in assay [3] amounted to 10. In addition, in assay [4], the cytochrome c release ratio is 5.94. In assay [5], the inhibition of aggregation came to 79.2%. In addition, the glutamate uptake change in assay [6] is -0.98%. In addition, the inclusion score in [7] came to 2. This compound registered an aggregation suppression score in assay [8] of 1.49. In assay [9], the period change is 0.15 h (inactive). The survival in assay [10] is 16.2 (inactive).
For the compound `CS(=O)(=O)Nc1ccc([N+](=O)[O-])cc1Oc1ccccc1`, the fluorescence slope change in [11] was 50.2% (active). Besides, the inhibition in [1] came out at 6.83%. In assay [2], this compound showed a score of 0.85. In assay [3], the rescue above control worked out at 3.29. In addition, the cytochrome c release ratio in assay [4] is 3.47. For the same compound, the inhibition of aggregation in [5] worked out at 42.5%. Besides, the glutamate uptake change in [6] was -10.7%. The compound also showed an inclusion score in assay [7] of 2. Besides, in assay [8], the aggregation suppression score came out at 0.728. In assay [9], the period change is 0.17 h (inactive). Further, in [10], the survival was 16.8 (inactive).
For `CCN(CC)CCNC(=O)c1cc(Cl)c(N)cc1OC`, in assay [11], the fluorescence slope change was 27.9% (inactive). In addition, in [1], the inhibition was -5.58%. Moreover, the score in assay [2] was 1.42. The same compound gave a rescue above control in assay [3] of -6.22. In addition, the cytochrome c release ratio in [4] is 1.15. In assay [5], the inhibition of aggregation turned out to be 25.8%. Besides, in assay [6], the glutamate uptake change is -0.01%. Further, the inclusion score in assay [7] amounted to 2. In assay [8], this compound showed an aggregation suppression score of 1.2. Moreover, the period change in [9] was -0.015 h (inactive). Besides, the survival in [10] is 14.7 (inactive).
For the compound `Cc1cc(C(C)(C)C)c(O)c(C)c1CC1=NCCN1`, in [11], the fluorescence slope change was 75.3% (active). For the same compound, in [1], the inhibition was -9.11%. In assay [2], the score was 1.29. Also, in assay [3], the rescue above control amounted to 2.64. Further, the cytochrome c release ratio in [4] was determined as 0.88. Besides, in [5], the inhibition of aggregation was 6.98%. Also, the glutamate uptake change in assay [6] is -22.6%. Moreover, the inclusion score in [7] was determined as 2. Moreover, in assay [8], the aggregation suppression score stood at 1.13. Moreover, the period change in assay [9] was -0.09 h (inactive). The survival in assay [10] is 18.8 (inactive).
Turning to `CC(=O)OCC1=C(C(=O)O)N2C(=O)[C@@H](NC(=O)CSc3ccncc3)[C@H]2SC1`, the fluorescence slope change in assay [11] was 13.4% (inactive). Also, the inhibition in assay [1] is -8.64%. In [2], this compound had a score of 1.04. The rescue above control in assay [3] is -6.1. Further, the cytochrome c release ratio in assay [4] was determined as 1.02. In addition, in assay [5], the inhibition of aggregation was 71.9%. The glutamate uptake change in assay [6] was -2.14%. Besides, the inclusion score in assay [7] was 2. For the same compound, in assay [8], the aggregation suppression score came out at 1.12. Also, the period change in [9] was 0.035 h (inactive). Besides, the survival in [10] was 1.83 (inactive).
Consider `Cc1cc(C(C)(C)C)cc(C)c1CC1=NCCN1`, for which the fluorescence slope change in assay [11] was 26.6% (inactive). The inhibition in [1] is 23.6%. In assay [2], this compound came in with a score of 1.63. The compound also registered a rescue above control in [3] of -3.36. For the same compound, in [4], the cytochrome c release ratio turned out to be 1.05. In [5], the inhibition of aggregation worked out at 63.4%. Besides, the glutamate uptake change in assay [6] was 16.9%. The compound further gave an inclusion score in assay [7] of 2. In assay [8], this compound registered an aggregation suppression score of 1.86. In addition, the period change in assay [9] is 0.03 h (inactive). Besides, the survival in assay [10] was 6.75 (inactive).

(Values after PubChem BioAssay.)
